The values that follow come from PubChem BioAssay (NCATS).

Results filed as inconclusive are left out. The source made the active and inactive calls. The call rests on the fitted dose curve; in most records, active means well fitted inhibition curve with a large enough effect; inconclusive means small, poorly fitted or top-dose-only effect; inactive means flat fitted curve, though single readings scatter. Where a SMILES comes first, the peptide text is derived from it. Bridges are numbered along the chain shown (N, C = ends). [ ]: non-standard residue; d: D form. hArg = N=C(N)NCCCC[C@H](N)C(=O)O; Mpa = O=C(O)CCS
On the % scale 0 is the no-effect control and ±100 the full control effect.

The nature of one experiment: Drug repurposing screens with cells derived from glioblastoma tumor samples (AID 1345199). Further: nearly all actives have a fitted effect of over 40% in size. The settings on record: GBM patient neurospheres viability, ATP luminescence, 48 h; at 45.9 µM (top of the series); tumour line D. The method, boiled down: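 Four patient lines of CD133+ GBM neurospheres were screened at several concentrations; hits were retested in those lines plus three slower-growing GBM lines, using 48-hour treatment and ATP-based viability.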
As to `CN1C[C@@H]2C[C@H]1CN2c1cc2c(cc1F)c(=O)c(C(=O)O)cn2C1CC1`, the activity, negative = cell killing is -9.88% (inactive).
The same measure, in the same setting: the value for `CCOc1ccc(C(=O)OCCN(CC)CC)cc1` was -13.5% (inactive); that for `CCOc1cc(NC(C)=O)ccc1C(=O)OC` was -29.2% (inactive).
Still for that read-out and setting: the value for `COc1nccnc1NS(=O)(=O)c1ccc(N)cc1` was -17.5% (inactive); that for `CCCCCC(C)N` (centres undefined) was -7.45% (inactive).
The same measure, in the same setting: the value for `CCc1nnc(NS(=O)(=O)c2ccc(N)cc2)s1` was -9.53% (inactive); that for `O=C(O)c1ccc(OCCCOc2ccc(C(=O)O)cc2)cc1` was -29% (inactive); that for `O=C(Cn1ccnc1[N+](=O)[O-])NCCO` was -6.24% (inactive).
Turning to `NC(=O)[C@@H]1CSSCCC(=O)N[C@@H](CCCCN=C(N)N)C(=O)NCC(=O)N[C@@H](CC(=O)O)C(=O)N[C@@H](Cc2c[nH]c3ccccc23)C(=O)N2CCC[C@H]2C(=O)N1` ([Mpa][hArg]GDWPC-NH2; disulfide 1-7), the activity, negative = cell killing is 4.68% (inactive).
Take `O=c1[nH]c(=O)c2ccccc2o1`: the activity, negative = cell killing was -4.94% (inactive).
Same read-out and setting: in the case of `NNC(=O)CP(=O)(c1ccccc1)c1ccccc1` it was -15% (inactive); in that of `COc1ccccc1Oc1c(NS(=O)(=O)c2ccc(C(C)(C)C)cc2)nc(-c2ncccn2)nc1OCCO`, -7.18% (inactive); in that of `CCN(CC)CC1CCCCN1CC(=O)N1c2ccccc2C(=O)Nc2cccnc21` (centres undefined), -5.02% (inactive).
On the same count and under the same terms, in the case of `O=C(/C=C/c1ccc(O)c(O)c1)O[C@@H]1C[C@@](OC(=O)/C=C/c2ccc(O)c(O)c2)(C(=O)O)C[C@@H](O)[C@@H]1O` it was -4.97% (inactive); in that of `CCCNC(C)(C)COC(=O)c1ccccc1`, 11.4% (inactive); in that of `CNc1c2c(nn1C)CCCC2`, -0.633% (inactive).
Same read-out and setting: the value for `COc1ccccc1OC(=O)Oc1ccccc1OC` was -3.45% (inactive).
As for `CC(=O)N(CC(O)CO)c1c(I)c(C(=O)NCC(O)CO)c(I)c(C(=O)NCC(O)CO)c1I` (centres undefined), the activity, negative = cell killing was -8.17% (inactive).
As to `CC(N)CCCC(C)(C)O` (centres undefined), the activity, negative = cell killing is -3.88% (inactive).
The same measure, in the same setting: the value for `Cc1[nH]c(C)c(Cl)c(=O)c1Cl` was -2.96% (inactive); that for `CCN(CC)CCOC(=O)C(c1ccccc1)c1ccccc1` was -3.55% (inactive); that for `CN1CCCN=C1COC(=O)C(O)(c1ccccc1)C1CCCCC1` (centres undefined) was -25.7% (inactive).
The same measure, in the same setting: the value for `CCOC(=O)c1cccnc1` was -8.05% (inactive).
The same measure, in the same setting: in the case of `CCCCCCCCCCC(CO)CCCCCCCC` (centres undefined) it was -0.979% (inactive); in that of `CCN(CC)S(=O)(=O)c1ccc(C(=O)O)cc1`, -3.35% (inactive).
In the case of `O=C(NCCCN1CCOCC1)c1ccc(Cl)cc1`, the activity, negative = cell killing is -16.9% (inactive).
Same read-out and setting: in the case of `CC1(C)S[C@@H]2[C@H](N=CN3CCCCCC3)C(=O)N2[C@H]1C(=O)O` it was 9.1% (inactive).
Turning to `O=C(O)c1ccc[n+]([O-])c1`, the activity, negative = cell killing is 12.2% (inactive).
The same measure, in the same setting: in the case of `NC(=O)CC[C@@H](N)C(=O)O` it was 12.3% (inactive).

The same experiment, now with this note: GBM patient neurospheres viability, ATP luminescence, 48 h; at 46 µM (top of the series); tumour line A.
As to `CN1C[C@@H]2C[C@H]1CN2c1cc2c(cc1F)c(=O)c(C(=O)O)cn2C1CC1`, the activity, negative = cell killing was -19.7% (inactive).
On the same count and under the same terms, the value for `CCOc1ccc(C(=O)OCCN(CC)CC)cc1` was -29% (inactive).
Consider `CCOc1cc(NC(C)=O)ccc1C(=O)OC`, for which the activity, negative = cell killing is -29.3% (inactive).
Regarding `COc1nccnc1NS(=O)(=O)c1ccc(N)cc1`, the activity, negative = cell killing was -24.3% (inactive).
On the same count and under the same terms, in the case of `CCCCCC(C)N` (centres undefined) it was -32% (inactive); in that of `CCc1nnc(NS(=O)(=O)c2ccc(N)cc2)s1`, -28.8% (inactive).
On the same count and under the same terms, in the case of `O=C(O)c1ccc(OCCCOc2ccc(C(=O)O)cc2)cc1` it was -33.4% (inactive); in that of `O=C(Cn1ccnc1[N+](=O)[O-])NCCO`, -16.3% (inactive); in that of `NC(=O)[C@@H]1CSSCCC(=O)N[C@@H](CCCCN=C(N)N)C(=O)NCC(=O)N[C@@H](CC(=O)O)C(=O)N[C@@H](Cc2c[nH]c3ccccc23)C(=O)N2CCC[C@H]2C(=O)N1` ([Mpa][hArg]GDWPC-NH2; disulfide 1-7), -11% (inactive).
In the case of `O=c1[nH]c(=O)c2ccccc2o1`, the activity, negative = cell killing was -29.8% (inactive).
Still for that read-out and setting: in the case of `NNC(=O)CP(=O)(c1ccccc1)c1ccccc1` it was -19.4% (inactive); in that of `COc1ccccc1Oc1c(NS(=O)(=O)c2ccc(C(C)(C)C)cc2)nc(-c2ncccn2)nc1OCCO`, -57.2% (inactive); in that of `CCCNC(C)(C)COC(=O)c1ccccc1`, -6.31% (inactive).
On the same count and under the same terms, in the case of `CNc1c2c(nn1C)CCCC2` it was -5.91% (inactive); in that of `COc1ccccc1OC(=O)Oc1ccccc1OC`, -34.8% (inactive); in that of `CC(=O)N(CC(O)CO)c1c(I)c(C(=O)NCC(O)CO)c(I)c(C(=O)NCC(O)CO)c1I` (centres undefined), -31.6% (inactive).
Same read-out and setting: the value for `CC(N)CCCC(C)(C)O` (centres undefined) was -24.8% (inactive).
`Cc1[nH]c(C)c(Cl)c(=O)c1Cl`: the activity, negative = cell killing was -17.9% (inactive).
The same measure, in the same setting: the value for `CCN(CC)CCOC(=O)C(c1ccccc1)c1ccccc1` was -25.1% (inactive); that for `CCOC(=O)c1cccnc1` was -24.1% (inactive); that for `CCN(CC)S(=O)(=O)c1ccc(C(=O)O)cc1` was -16.8% (inactive).
Same read-out and setting: the value for `O=C(NCCCN1CCOCC1)c1ccc(Cl)cc1` was -28.4% (inactive).
In the case of `CC1(C)S[C@@H]2[C@H](N=CN3CCCCCC3)C(=O)N2[C@H]1C(=O)O`, the activity, negative = cell killing is -11.3% (inactive).
Still for that read-out and setting: in the case of `O=C(O)c1ccc[n+]([O-])c1` it was -25.2% (inactive); in that of `NC(=O)CC[C@@H](N)C(=O)O`, 4.73% (inactive).
